From PubChem BioAssay (NCATS)
Where “and” joins values, the source holds several entries; their conditions need not be identical. Identical values can stand only once. Inconclusive results are not listed. Calls of active or inactive are those of the source. Unless noted, calls follow the shape of the dose curve; as a rule, active = well fitted curve in the direction sought with a large enough effect; inconclusive = small, poorly fitted or top-dose-only effect, or another doubt; inactive = no such curve, though single readings can be large; an effect the other way counts as inactive or inconclusive.

Tests used:
[1] = Cellular Toxicity (caspase-3) MRC-5 (AID 659); details: MRC-5 cells, luminescence, normalized: DMSO 0%, 10 µM staurosporine 100%; series mostly up to 91.7 µM
How it was run: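 Apoptosis readout in MRC-5 cells: luciferase light generated after caspase 3/7 cleaves a peptide-aminoluciferin substrate, measured post 16 hr compound incubation at 37 °C.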

[2] = Cellular Toxicity (caspase-3) Mesangial (AID 660); details: mesangial cells, normalized: DMSO 0%, 100 µM tamoxifen 100%; series mostly up to 91.7 µM;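 also: combined caspase 3 and 7 activity read by Caspase-Glo luminescence; cells exposed to compound for 16 h before the caspase read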
How it was run: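 Caspase 3/7 activation measured by Caspase-Glo 3/7 luminescence (20 min, room temperature) following 16 h exposure of mesangial cells (1000/well); AC50 from Hill-equation fit, normalized to DMSO and 100 uM tamoxifen.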

[3] = Cellular Toxicity (caspase-3) SK-N-SH (AID 661); details: SK-N-SH caspase-3 activation, qHTS, DMSO as zero, staurosporine as full; series mostly up to 91.7 µM
How it was run: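 Caspase 3/7 activation was read by luminogenic substrate cleavage after 16 hour treatment of SK-N-SH cells. Signal was scaled between DMSO and 10 uM staurosporine, and concentration-response data were fitted with the Hill equation for AC50.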

[4] = Cellular Toxicity (caspase-3) H-4-II-E (AID 663); details: H-4-II-E rat hepatoma, scaled: DMSO 0%, 100 µM tamoxifen 100%; series mostly up to 92.2 µM;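 also: cells exposed to compound for 16 hr before readout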
How it was run: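 Caspase 3/7 activation measured in H-4-II-E cells in complete culture medium after 16 hr treatment at 37 °C, using luciferase-coupled substrate readout; AC50 values come from Hill-equation fits of normalized concentration-response data.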

[5] = Cellular Toxicity (caspase-3) N2a (AID 665); details: N2a cells, luminescence, normalized: DMSO 0%, 10 µM staurosporine 100%; series mostly up to 92.2 µM;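 also: compound exposure lasted 16 h at 37 °C before readout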
How it was run: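 Caspase-3/7 activation measured as luminescence from Caspase-Glo reagent (1 h, room temperature) after 16 h compound exposure of mouse N2a cells. AC50 values from Hill-equation concentration-response, scaled between DMSO and 10 uM staurosporine.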

[6] = Cellular Toxicity (caspase-3) NIH 3T3 (AID 666); details: NIH 3T3 caspase-3 activation, apoptosis/toxicity, 0% DMSO, 100% is 100 µM tamoxifen; series mostly up to 92.2 µM;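 also: caspase signal read after 16 h compound exposure; 0% = DMSO basal and 100% = 100 µM tamoxifen stimulation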
How it was run: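 Caspase-Glo 3/7 luminescence reported caspase activation in 1000 NIH 3T3 cells/well after 16 h compound exposure at 37 C. DMSO set basal and 100 uM tamoxifen set 100% stimulation; concentration-response modeled with the Hill equation for AC50.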

[7] = Cellular Toxicity (caspase-3) Renal Proximal Tubule (AID 667); details: renal proximal tubule cells; series mostly up to 91.7 µM;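 also: cells exposed to compound for 16 hours at 37 °C before detection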
How it was run: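 Freshly isolated primary rat kidney proximal tubule cells, 1000/well, treated 16 hr at 37 °C, then Caspase-Glo 3/7 luminescence after 1 hr. Normalized to DMSO and 10 uM staurosporine; AC50 from Hill fit.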

[8] = Cell Viability - LYMP2-001 (AID 921); details: LYMP2-001 lymphoblastoid cell viability; series mostly up to 92.2 µM;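 also: 0% = DMSO only and full inhibition = tetraoctylammonium bromide control wells; nearly all actives have a fitted effect of over 70% in size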
How it was run: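 Human lymphoblastoid LYMP2-001 cells, 2500 per well, in complete medium, treated 24 h at 37 C. Viability from cellular ATP by CellTiter-Glo luminescence; AC50 from Hill-equation fits of qHTS concentration-response.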

[9] = MultiTox-Fluor Cytotoxicity Assay - LYMP1-001 - Live Cells (AID 947); details: LYMP1-001 lymphoblastoid cells, live-cell protease fluorescence viability; series mostly up to 92.2 µM;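 also: 0% = DMSO only and full inhibition = tetraoctylammonium bromide control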
[10] = MultiTox-Fluor Cytotoxicity Assay - LYMP1-002 - Live Cells (AID 955); details: LYMP1-002 lymphoblastoid live-cell protease fluorescence viability; series mostly up to 46.1 µM; also: % is scaled to controls: 0 for no effect and ±100 for the full control effect
How it was run: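 After 16 h compound exposure at 37 C, live LYMP1-002 lymphoblastoid cells (2500/well) were quantified by cleavage of cell-permeant GF-AFC substrate, read at 405/510 nm after 60 min. Concentration-response fitted with Hill equation for AC50.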

[11] = MultiTox-Fluor Cytotoxicity Assay - LYMP1-003 - Dead Cells (AID 961); details: LYMP1-003 lymphoblastoid cells, dead-cell protease fluorescence; series mostly up to 92.2 µM; also: nearly all actives have a fitted effect of over 70% in size
How it was run: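 Dead-cell protease release, detected as bis-AAF-R110 fluorescence at 485/520 nm, was measured in LYMP1-003 cells after 16 h compound treatment at 37 C. AC50 values came from Hill-modeled qHTS curves normalized to DMSO (0%) and 15 uM tetraoctylammonium bromide (100%).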

[12] = MultiTox-Fluor Cytotoxicity Assay - LYMP1-003 - Live Cells (AID 962); details: LYMP1-003 lymphoblastoid cells, MultiTox-Fluor live-cell protease fluorescence; series mostly up to 92.2 µM;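 also: 0% = DMSO only and full loss = 92 µM tetraoctylammonium bromide; cytotoxic hits lower the live-cell protease signal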
How it was run: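 Live-cell protease activity (GF-AFC substrate, 405/510 nm, 60 min at room temperature) after 16 h, 37 C compound exposure of human lymphoblastoid LYMP1-003 cells; concentration-response fitted to the Hill equation for AC50.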

[13] = Cell Viability - LYMP2-003 (AID 965); details: LYMP2-003 lymphoblastoid cell viability; series mostly up to 92.2 µM;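 also: cells exposed to compounds for 24 h before reading; 0% = DMSO only and full effect = 92 µM tetraoctylammonium bromide; nearly all actives have a fitted effect of over 50% in size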
How it was run: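 Human lymphoblastoid LYMP2-003 cells, 2500/well, exposed to compounds for 24 h at 37 C in complete medium. Viability read as intracellular ATP by CellTiter-Glo luminescence; AC50 from Hill-equation fits of qHTS concentration-response data.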

[14] = Cell Viability - LYMP2-004 (AID 966); details: LYMP2-004 lymphoblastoid cell viability, qHTS; series mostly up to 92.2 µM;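 also: plate controls were DMSO only for no effect and tetraoctylammonium bromide control for full effect; nearly all actives have a fitted effect of over 65% in size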
How it was run: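 AC50 values come from Hill modelling of concentration-dependent loss of intracellular ATP, measured by CellTiter-Glo luminescence. Human LYMP2-004 lymphoblastoid cells (2500/well) were exposed to compound for 24 h at 37 C.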

[15] = qHTS assay for small molecule agonists of the antioxidant response element (ARE) signaling pathway measured by Nrf2-dependant transcriptional activity (AID 720636; active = well fitted curve in the direction sought with a large enough effect in the repeat runs; an effect the other way counts as inactive or inconclusive; also: % of control where 0% means no effect); details: ARE-luc HepG2, Nrf2 luciferase reporter, 16 h; series mostly up to 92.4 µM
How it was run: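 Quantitative HTS format in HepG2 cells stably expressing an ARE-luciferase reporter; 16 hr compound treatment at 37 C, luciferase signal detected with ONE-Glo.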

[16] = qHTS assay for small molecule antagonists of the retinoid-related orphan receptor gamma (ROR-gamma) signaling pathway - cell viability counter screen (AID 720652; active = well fitted curve in the direction sought with a large enough effect in the repeat runs; an effect the other way counts as inactive or inconclusive;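 also: CHO reporter cells with doxycycline-induced ROR-gamma expression; compound exposure lasted 16 hr before ATP read; % is scaled to controls: 0 for no effect and ±100 for the full control effect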); details: RORgamma reporter cell line viability counter screen; series mostly up to 92.2 µM
How it was run: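 Cytotoxicity counter screen: intracellular ATP (CellTiter-Glo luminescence) measured in the doxycycline-induced CHO RORE-luciferase reporter line after 16 hr compound exposure at 37 C, 5% CO2.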

[17] = qHTS assay for small molecule agonists of the antioxidant response element (ARE) signaling pathway measured by Nrf2-dependant transcriptional activity - cell viability counter screen (AID 720653; active = well fitted curve in the direction sought with a large enough effect in the repeat runs; an effect the other way counts as inactive or inconclusive; also: % is scaled to controls: 0 for no effect and ±100 for the full control effect); details: ARE-bla HepG2 viability, CellTiter-Glo ATP luminescence, 16 h; max response: active compounds read low
How it was run: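 ARE-bla HepG2 cells (2,000/well) rested 5 hrs at 37C/5% CO2, then exposed to compounds in DMSO for 16 hrs. Viability was read in the same wells as intracellular ATP by luminescence, 30 min at room temperature after reagent addition.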

[18] = qHTS assay for cell viability of HEK293 cells (AID 743288); details: ATP luminescence (CellTiter-Glo), 18 h; max response: active compounds read low; also: % is scaled to controls: 0 for no effect and ±100 for the full control effect; nearly all actives have a fitted effect of over 50% in size
How it was run: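 Steps: plate 2,000 parental HEK293 cells per well; incubate ≥5 h, 37 C; add compounds in DMSO; incubate 18 h, 37 C; add CellTiter-Glo; wait 30 min at room temperature; read luminescence.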

[19] = qHTS assay for cell viability of the p53RE-bla HCT-116 cell line (AID 743292); details: p53RE-bla HCT-116 viability, ATP luminescence, 16 h; series mostly up to 95 µM; also: % is scaled to controls: 0 for no effect and ±100 for the full control effect; nearly all actives have a fitted effect of over 55% in size
How it was run: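 Viability of compound-treated p53RE-bla HCT-116 cells is taken from ATP-dependent luciferase luminescence. Treatment lasts 16 h at 37 C after a 5 h settling period; detection follows 30 min at room temperature.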

[20] = qHTS assay for small molecule activators of the human pregnane X receptor (PXR) signaling pathway (AID 720659; call rule not given here; also: 0% is about no effect); details: DPX-2 HepG2 CYP3A4-luciferase, 24 h; series mostly up to 92.3 µM

Cc1ccccc1O
inactive: outcome [1] | outcome [2] | outcome [3] | outcome [4] | outcome [5] | outcome [6] | outcome [7] | outcome [8] | outcome [9] | outcome [10] | Potency [11] | outcome [12] | outcome [13] | outcome [14] | Potency [15] | outcome [16] | max response [17] -2.37% and 9.1% | max response [18] -5.04% and -4.42% | outcome [19] | outcome [20]
